Measured values reported in the supplement of paper PMC4723716.
± gives the uncertainty stated by the source. In all, about 9,900 compounds were measured (“viability index relative to DMSO control”: median about 1, lowest 2% from about 0.85 on). Many of the other results were omitted from the sample, so the lowest values are more common in it than they were.

System: Plasmodium falciparum NF54 stage V gametocytes
Test: viability index relative to DMSO control (fraction); higher = less gametocyte killing
Conditions: 2.5 µM, incubation time: 72 h
Procedure, shortened: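 Gametocytes (P. falciparum NF54, stage V) were treated with compound at 2.5 µM for 72 hr at 37°C in low oxygen, in serum-free medium at 0.75% gametocytemia and 1.25% hematocrit. Counts of 20–70 µm2 red particles, taken from one field per well after MitoTracker Red CMXRos with saponin, were divided by the plate mean of solvent-only wells. This ratio is the viability index.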

[1] = library set: Broad Institute DOS
[2] = library set: Broad Institute Blood Stage

Row | Structure (SMILES) | viability index [1] | viability index [2]
1 | C[C@@H]1CN([C@H](C)CO)S(=O)(=O)c2ccc(C#Cc3cccc(F)c3)cc2O[C@@H]1CN(C)S(=O)(=O)c1cn(C)cn1 | 1.01 ± 0.055 | 
2 | CCCN1[C@H](CO)[C@H](c2ccc(C#Cc3ccccc3)cc2)[C@@H]1CNC1CCCC1 | 0.914 ± 0.021 | 
3 | C[C@H]1CN([C@@H](C)CO)C(=O)c2cc(NC(=O)Nc3cccc4ccccc34)ccc2O[C@@H]1CN(C)S(=O)(=O)c1cccs1 | 1.06 ± 0.026 | 
4 | CC(C)NC(=O)Nc1cccc2c1O[C@@H](CN(C)C(=O)Nc1ccccc1)[C@@H](C)CN([C@@H](C)CO)C2=O | 1.04 ± 0.011 | 
5 | C[C@@H]1CN([C@@H](C)CO)C(=O)c2cccc(NC(=O)c3ccc(-c4nccs4)cc3)c2O[C@@H]1CN(C)C(=O)Nc1ccc(C(F)(F)F)cc1 | 0.556 ± 0.084 | 
6 | O=C(C1CCCCC1)N1C[C@@H]2N[C@H](C1)[C@H]2c1ccc(-c2ccccc2F)cc1 | 1.08 ± 0.092 | 
7 | C[C@@H]1C/C=C/C[C@@H](c2cccc(Cl)c2)NC(=O)[C@H](Cc2ccccc2)N(C)C(=O)c2ccccc2O1.C[C@@H]1C/C=C\C[C@@H](c2cccc(Cl)c2)NC(=O)[C@H](Cc2ccccc2)N(C)C(=O)c2ccccc2O1 | 0.94 ± 0.029 | 
8 | COc1ccc(C#Cc2cccc(-c3nc(C(=O)N4CCN(Cc5ccccc5)CC4)cc4c3[C@@H](CCO)N(S(=O)C(C)(C)C)C4)c2)cc1OC (stereo partly drawn) | 0.826 ± 0.14 | 
9 | CC(C)C#Cc1ccc([C@H]2[C@@H](CO)N3C(=O)CN(C(=O)Cc4ccccc4)C[C@H]23)cc1 | 0.848 ± 0.025 | 
10 | COc1ccccc1C#Cc1ccc([C@H]2[C@@H](C#N)N(C(=O)C3CCC3)[C@H]2CO)cc1 | 0.846 ± 0.07 | 
11 | COc1ccccc1CN1C[C@@H](C)[C@H](OC)CN(C)C(=O)c2cc(NC(=O)Nc3ccccc3OC)ccc2OC[C@H]1C | 1.02 ± 0.091 | 
12 | O=C(C[C@@H]1C=C[C@@H](NC(=O)c2ccc3c(c2)OCO3)[C@@H](CO)O1)NC1Cc2ccccc2C1 | 0.963 ± 0.11 | 
13 | COCc1cn(CC[C@@H]2CC[C@H](NC(=O)Nc3c(C)noc3C)[C@H](CO)O2)nn1 | 0.951 ± 0.12 | 
14 | CCc1cnc(N2[C@H](C#N)[C@@H](c3ccc(-c4cccc(F)c4)cc3)[C@@H]2CO)s1 | 1.12 ± 0.11 | 
15 | CO[C@H](CN(C)S(=O)(=O)c1ccc(C)cc1)[C@H](C)CN(C(=O)Nc1ccccc1F)[C@H](C)CO | 1.06 ± 0.026 | 
16 | C[C@H]1CN([C@@H](C)CO)C(=O)c2c(c3ccccc3n2C)-c2ccccc2CO[C@H]1CN(C)C | 1.04 ± 0.052 | 

Row | Structure (SMILES) | viability index [1] | viability index [2]
17 | COc1ccc(S(=O)(=O)N(C)C[C@H]2Oc3c(NC(=O)c4nc5ccccc5s4)cccc3C(=O)N([C@H](C)CO)C[C@H]2C)cc1 | 1.03 ± 0.022 | 
18 | COc1cccc(C#Cc2ccc([C@H]3[C@@H](C#N)N(C(=O)c4ccccn4)[C@@H]3CO)cc2)c1 | 1.098 ± 0.009 | 
19 | CN(C)C(=O)C[C@@H]1C=C[C@H](NC(=O)c2ccc(F)cc2)[C@@H](CO)O1 | 1.11 ± 0.097 | 
20 | COc1ccc2c3c([C@H](CO)NC[C@]33CCN(Cc4ccc(cc4)-c4ccccn4)CC3)n(C)c2c1 |  | 0.835 ± 0.04
21 | C[C@H](CO)N1C[C@H](C)[C@@H](CN(C)C(=O)Nc2ccc3c(c2)OCO3)Oc2ccc(NC(=O)Nc3ccc(C(F)(F)F)cc3)cc2CC1=O |  | 0.755 ± 0.061
22 | CC(C)(C)[S@](=O)N1Cc2cc(C(=O)NCc3ccccc3F)nc(-c3cccc(-c4cncnc4)c3)c2[C@@H]1CCO | 0.89 ± 0.056 | 
23 | OC[C@@H]1[C@H](c2ccc(-c3ccc(F)cc3)cc2)[C@@H](CNC2CCCC2)N1CCC(F)(F)F | 0.557 ± 0.096 | 
24 | Cc1noc(C)c1S(=O)(=O)Nc1ccc2c(c1)CC(=O)N([C@@H](C)CO)C[C@@H](C)[C@@H](CN(C)Cc1ccc(Oc3ccccc3)cc1)O2 | 0.851 ± 0.12 | 
25 | COCC(=O)N1CC[C@@]2(CC1)CN([C@@H](CO)c1c2c2ccc(OC)cc2n1C)C(=O)c1ccccn1 | 1.02 ± 0.1 | 
26 | C[C@@H]1CN([C@@H](C)CO)C(=O)c2cccc(NS(C)(=O)=O)c2O[C@H]1CN(C)Cc1ccc(-c2ccccc2)cc1 | 1.01 ± 0.029 | 
27 | COc1ccccc1S(=O)(=O)N(C)C[C@@H]1Oc2cc(/C=C/c3ccccc3)ccc2S(=O)(=O)N([C@H](C)CO)C[C@H]1C |  | 0.808 ± 0.032
28 | CC(C)NC(=O)Nc1cccc2c1O[C@@H](CN(C)C(=O)Nc1ccccc1)[C@H](C)CN([C@H](C)CO)C2=O | 1.05 ± 0.17 | 
29 | O=C(C1CCOCC1)N1CC(=O)N2[C@H](CO)[C@H](c3ccc(/C=C/c4ccccc4)cc3)[C@@H]2C1 | 0.99 ± 0.011 | 
30 | COc1cccc(S(=O)(=O)N(C)C[C@@H]2Oc3cc(Br)ccc3S(=O)(=O)N([C@@H](C)CO)C[C@@H]2C)c1 | 1.07 ± 0.041 | 
31 | C[C@H]1CN([C@@H](C)CO)C(=O)c2cccc(NS(C)(=O)=O)c2O[C@@H]1CN(C)Cc1ccc(-c2ccccc2)cc1 | 1 ± 0.078 | 
32 | C[C@H]1CCCCO[C@H](CN(C)C(=O)Nc2cccc3ccccc23)[C@@H](C)CN([C@@H](C)CO)C(=O)c2cc(NC(=O)CCC(F)(F)F)ccc2O1 | 0.993 ± 0.057 | 
